Activity calls are given as the source filed them. Unless noted, how the calls were made is not given here.
What was measured:
[1] = test system: Wnt5a (protein binding on small-molecule microarray); assay: Wnt5a binders on small-molecule microarray, primary screen, biophysical, 635/667 nm fluorescence (AID 1142); conditions: 635 nm fluorescence, higher = more signal;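 further: fluorescence read at 667 nm with signal to noise per printed feature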
[2] = cell viability in Huh7 cells, primary screen, cytotoxicity control for HCV replication inhibitor project, CellTiter-Glo luminescence, basal, 48 h (AID 1143); conditions: Huh7 HCV replicon, higher = more signal, called active from +8 up or from −8 down;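 further: Huh7 hepatoma cells carrying a hepatitis C replication reporter with no stimulus; test concentration not given here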
[3] = P. aeruginosa biofilm formation inhibitors, primary screen, PAO1 strain, BacTiter-Glo luminescence, LB-PBS (AID 1144); conditions: 12 h, higher = more signal
[4] = CREB reporter modulators without forskolin, primary screen, cell-based, PC12, CRE-LacZ reporter, unstimulated (AID 1145); conditions: no forskolin, luminescence, 4.5 h, higher = more signal, called active from +8 up or from −8 down
[5] = CREB reporter modulators under forskolin, primary screen, cell-based, PC12, CRE-LacZ reporter, forskolin-stimulated (AID 1146); conditions: luminescence, 4.5 h, higher = more signal, called active from +8 up or from −8 down;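 further: PC12 cells with 6xCRE LacZ reporter stimulated by forskolin 10 µM; beta-galactosidase reporter signal reflecting CREB driven transcription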
[6] = target: Streptavidin (Streptomyces avidinii) (UniProt P22629); assay: streptavidin binders on small-molecule microarray, primary screen, artefact control for SMM compound annotation, biophysical, 635/667 nm fluorescence (AID 1147); conditions: streptavidin binding, higher = more signal;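 further: signal reflects streptavidin binding to arrayed compounds as a control protein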
[7] = small-molecule binders of probe aInhba, primary screen, biochemical, small-molecule microarray, 635/667 nm fluorescence (AID 1148); conditions: higher = more signal;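 further: score merges 667nm spot fluorescence with signal-to-noise for antibody binding to printed compounds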
Torsin-1A (Homo sapiens) [8] = target: Torsin-1A (Homo sapiens) (UniProt O14656); assay: torsin A binders from cell lysate, primary screen, small-molecule microarray, wild-type, 635/667 nm (AID 1149); conditions: COS7 hTOR1A-WT lysate, 635 nm fluorescence, higher = more signal
Torsin-1A (Homo sapiens) [9] = target: Torsin-1A (Homo sapiens) (UniProt O14656); assay: small-molecule binders of mutant TOR1A in lysate, primary screen, cell lysate, small-molecule microarray, COS7 lysate, 635/667 nm fluorescence (AID 1150); conditions: COS7 hTOR1A mutant lysate, 635 nm fluorescence, higher = more signal;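 further: score pools 667 nm emission and signal to noise measuring lysate protein binding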
[10] = test system: Sonic hedgehog protein (Shh); assay: small-molecule binders of Shh protein, primary screen, biochemical, small-molecule microarray, 635/667 nm fluorescence (AID 1151); conditions: small-molecule microarray binding, 635 nm fluorescence; higher = more signal;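 further: Shh protein binding to compounds spotted on small-molecule microarray slides; score combines spot fluorescence intensity with signal-to-noise across triplicate slides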
[11] = E. coli DRC41 culture turbidity changes, primary screen, E. coli filamentation inducer project, strain DRC41, OD650, 48 h (AID 1152);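 further: E. coli MC1000 strain DRC41 lacking acrAB efflux pump and sulA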; conditions: E. coli DRC41 (acrAB sulA), higher = more signal, called active from +8 up or from −8 down
[12] = small-molecule binders of probe aLefty1, primary screen, biochemical, small-molecule microarray, 635/667 nm fluorescence (AID 1153); conditions: higher = more signal;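 further: score merges spot fluorescence with signal-to-noise ratio from the scanned slide images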
[13] = PSAC antagonists in infected red cells, primary screen, cell-based, P. falciparum Indochina, OD700, 1 h (AID 1154); conditions: P. falciparum Indochina infected RBC osmotic lysis, higher = more signal, called active from +8 up or from −8 down
[14] = PSAC antagonists in infected red cells, primary screen, cell-based, P. falciparum Indochina, OD700, 2 h (AID 1155);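 further: lysis reports solute entry through the parasite surface anion channel PSAC; channel blockers reduce lysis of infected cells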; conditions: P. falciparum Indochina infected erythrocytes, osmotic lysis OD700; higher = more signal, called active from +8 up or from −8 down
[15] = osmotic lysis modulators in infected erythrocytes, primary screen, PSAC antagonist project, cell-based, P. falciparum Indochina, OD700, 3 h (AID 1156); conditions: higher = more signal, called active from +8 up or from −8 down
[16] = PSAC antagonists in infected red cells, primary screen, cell-based, P. falciparum Indochina, OD700, 18 h (AID 1157); conditions: P. falciparum Indochina infected erythrocytes, osmotic lysis OD700, 18 h; higher = more signal, called active from +8 up or from −8 down
[17] = modulators of S6 phosphorylation in cells, primary screen, cell-based, A549, cytoblot, luminescence, serum-stimulated (AID 1158); conditions: A549 phospho-S6 cytoblot, 5 h, higher = more signal;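 further: serum-stimulated A549 lung adenocarcinoma cells; signal is phosphorylated S6 detected by cytoblot immunostaining with HRP secondary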
[18] = target: NADPH oxidase 2 (Homo sapiens) (UniProt P04839); assay: NOX2-dependent H2O2 signal modulators, primary screen, NOX inhibitor project, cell-based, HEK293-NOX2, PMA-stimulated, Amplex Red fluorescence (AID 1159); conditions: 45 min, higher = more signal, called active from +8 up or from −8 down; further: test concentration not given here
[19] = target: NADPH oxidase 4 (Homo sapiens) (UniProt Q9NPH5); assay: NOX4-dependent H2O2 signal modulators, primary screen, NOX inhibitor project, cell-based, HEK293-NOX4, tetracycline-induced, Amplex Red fluorescence (AID 1160); conditions: 45 min, higher = more signal, called active from +8 up or from −8 down
[20] = target: NADPH oxidase 5 (Homo sapiens) (UniProt Q96PH1); assay: NOX5-dependent H2O2 signal modulators, primary screen, NOX inhibitor project, cell-based, HEK293-NOX5, Amplex Red fluorescence (AID 1161); conditions: HEK293-NOX5, ionomycin, 45 min, higher = more signal
NADPH oxidase 5 (Homo sapiens), sequence (Q96PH1 whole entry, looked up): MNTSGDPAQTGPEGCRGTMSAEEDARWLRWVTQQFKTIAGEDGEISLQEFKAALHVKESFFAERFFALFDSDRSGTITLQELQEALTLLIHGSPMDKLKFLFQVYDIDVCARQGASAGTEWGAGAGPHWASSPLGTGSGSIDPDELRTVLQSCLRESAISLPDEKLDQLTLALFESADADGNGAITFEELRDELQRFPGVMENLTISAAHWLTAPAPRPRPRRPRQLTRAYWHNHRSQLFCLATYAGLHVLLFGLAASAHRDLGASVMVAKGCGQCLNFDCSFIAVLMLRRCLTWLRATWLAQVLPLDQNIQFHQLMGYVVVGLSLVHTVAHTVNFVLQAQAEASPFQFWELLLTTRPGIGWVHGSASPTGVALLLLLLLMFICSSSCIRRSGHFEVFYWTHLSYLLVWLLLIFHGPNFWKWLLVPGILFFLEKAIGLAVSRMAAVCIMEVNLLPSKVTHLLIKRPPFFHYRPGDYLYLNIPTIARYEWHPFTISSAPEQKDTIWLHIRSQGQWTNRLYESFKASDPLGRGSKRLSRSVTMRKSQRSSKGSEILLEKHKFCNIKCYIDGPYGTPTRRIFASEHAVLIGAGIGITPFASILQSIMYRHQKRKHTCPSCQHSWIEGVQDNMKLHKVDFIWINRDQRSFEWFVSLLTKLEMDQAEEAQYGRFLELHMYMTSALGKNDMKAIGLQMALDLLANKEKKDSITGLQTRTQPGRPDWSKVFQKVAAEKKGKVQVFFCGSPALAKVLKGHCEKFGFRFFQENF

NADPH oxidase 4 (Homo sapiens), sequence (Q9NPH5 whole entry, looked up): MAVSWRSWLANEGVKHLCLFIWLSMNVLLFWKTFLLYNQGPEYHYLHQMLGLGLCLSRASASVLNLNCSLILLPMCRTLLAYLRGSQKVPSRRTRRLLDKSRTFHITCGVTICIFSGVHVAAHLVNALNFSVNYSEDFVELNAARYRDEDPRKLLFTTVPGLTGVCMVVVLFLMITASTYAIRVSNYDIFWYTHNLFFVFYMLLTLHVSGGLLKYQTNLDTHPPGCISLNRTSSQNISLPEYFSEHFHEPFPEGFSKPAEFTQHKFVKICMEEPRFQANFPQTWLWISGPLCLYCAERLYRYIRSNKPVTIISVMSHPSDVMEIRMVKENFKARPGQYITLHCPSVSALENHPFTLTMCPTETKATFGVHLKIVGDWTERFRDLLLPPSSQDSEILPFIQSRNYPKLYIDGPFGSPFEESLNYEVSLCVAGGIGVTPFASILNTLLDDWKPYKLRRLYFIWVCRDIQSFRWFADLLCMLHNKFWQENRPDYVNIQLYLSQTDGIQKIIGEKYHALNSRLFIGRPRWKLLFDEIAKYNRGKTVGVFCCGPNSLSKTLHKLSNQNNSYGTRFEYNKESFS
Streptavidin (Streptomyces avidinii), sequence (P22629 whole entry, looked up): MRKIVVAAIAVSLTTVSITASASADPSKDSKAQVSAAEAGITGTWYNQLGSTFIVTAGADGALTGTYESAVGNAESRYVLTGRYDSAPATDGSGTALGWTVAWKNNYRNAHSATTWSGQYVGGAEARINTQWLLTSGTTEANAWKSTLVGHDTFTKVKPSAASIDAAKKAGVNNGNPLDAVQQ
NADPH oxidase 2 (Homo sapiens), sequence (P04839 whole entry, looked up): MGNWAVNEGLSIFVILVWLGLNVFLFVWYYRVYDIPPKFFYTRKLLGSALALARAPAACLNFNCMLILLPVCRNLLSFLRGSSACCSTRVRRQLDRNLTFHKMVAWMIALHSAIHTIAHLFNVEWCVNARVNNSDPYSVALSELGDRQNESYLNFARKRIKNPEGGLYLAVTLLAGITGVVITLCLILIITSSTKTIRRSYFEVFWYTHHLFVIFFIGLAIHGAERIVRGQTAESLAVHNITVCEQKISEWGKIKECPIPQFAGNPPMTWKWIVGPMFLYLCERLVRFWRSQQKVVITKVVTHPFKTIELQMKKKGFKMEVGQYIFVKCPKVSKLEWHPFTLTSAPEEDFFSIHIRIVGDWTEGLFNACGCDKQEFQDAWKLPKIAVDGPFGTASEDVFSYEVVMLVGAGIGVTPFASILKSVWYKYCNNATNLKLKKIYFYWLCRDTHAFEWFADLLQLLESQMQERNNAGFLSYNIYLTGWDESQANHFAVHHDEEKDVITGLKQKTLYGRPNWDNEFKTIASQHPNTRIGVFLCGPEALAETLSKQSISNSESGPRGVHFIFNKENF
Torsin-1A (Homo sapiens), sequence (O14656 whole entry, looked up): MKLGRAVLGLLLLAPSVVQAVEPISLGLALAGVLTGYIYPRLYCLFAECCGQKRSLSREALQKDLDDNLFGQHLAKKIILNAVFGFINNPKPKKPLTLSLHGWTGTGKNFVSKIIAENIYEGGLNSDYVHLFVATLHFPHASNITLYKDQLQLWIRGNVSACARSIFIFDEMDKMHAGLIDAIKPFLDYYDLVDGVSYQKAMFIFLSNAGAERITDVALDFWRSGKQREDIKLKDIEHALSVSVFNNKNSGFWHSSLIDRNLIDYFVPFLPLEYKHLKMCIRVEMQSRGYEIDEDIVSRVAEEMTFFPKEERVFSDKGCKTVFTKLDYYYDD

With `COc1ccc(C#Cc2ccc3c(c2)[C@]2(C(=O)N3)[C@H](C(=O)O)[C@H]3C(=O)O[C@H](c4ccccc4)[C@H](c4ccccc4)N3[C@@H]2c2ccc(OCCO)cc2)cc1` the composite z-score [1] was 0.356, the z-score [2] was -0.969 (inactive) and the z-score [3] was -0.859 (inactive). The z-score [4] was 0.272 (inactive), the z-score [5] was 0.408 (inactive) and the composite z-score [6] was 1.59. The composite z-score [7] was 0.399, the composite z-score (Torsin-1A (Homo sapiens) [8]) was -0.0331 and the composite z-score (Torsin-1A (Homo sapiens) [9]) was 0.739. For the same molecule, the composite z-score [10] was 1.3, the z-score [11] was 0.962 (inactive) and the composite z-score [12] was 0.33. The z-score [13] was 3.33 (inactive), the z-score [14] was -0.266 (inactive) and the z-score [15] was -8.91 (active). For the same molecule, the z-score [16] was -0.097 (inactive), the z-score [17] was -0.0207 and the z-score [18] was 1.67 (inactive). The z-score [19] was -0.925 (inactive) and the z-score [20] was 1.12.
With `O=C1CSC(c2cccc([N+](=O)[O-])c2)N1c1ccccc1` (stereo not given) the composite z-score [1] was 0.0388, the z-score [2] was -0.735 (inactive) and the z-score [3] was -0.249 (inactive). For the same molecule, the z-score [4] was -0.321 (inactive), the z-score [5] was -0.567 (inactive) and the composite z-score [6] was -0.545. It also gave a composite z-score [7] of -0.147, a composite z-score (Torsin-1A (Homo sapiens) [8]) of 0.838 and a composite z-score (Torsin-1A (Homo sapiens) [9]) of 0.153. For the same molecule, the composite z-score [10] was 0.221, the z-score [11] was 0.0188 (inactive) and the composite z-score [12] was 0.0163. For the same molecule, the z-score [13] was 0.0361 (inactive), the z-score [14] was 0.111 (inactive) and the z-score [15] was 0.708 (inactive). For the same molecule, the z-score [16] was -0.139 (inactive), the z-score [17] was -0.0619 and the z-score [18] was -0.276 (inactive). The z-score [19] was -0.0621 (inactive) and the z-score [20] was 0.509.
With `CCCC[C@@H](O)C1=C(COc2ccccc2)Cn2c(=O)n(-c3ccccc3)c(=O)n2[C@H]1CO` the composite z-score [1] was -0.154, the z-score [2] was -1.86 (inactive) and the z-score [3] was -0.569 (inactive). For the same molecule, the z-score [4] was 1.67 (inactive), the z-score [5] was -1.23 (inactive) and the composite z-score [6] was -0.447. The composite z-score [7] was -0.0762, the composite z-score (Torsin-1A (Homo sapiens) [8]) was -0.218 and the composite z-score (Torsin-1A (Homo sapiens) [9]) was -0.348. For the same molecule, the composite z-score [10] was -0.0649, the z-score [11] was 2.85 (inactive) and the composite z-score [12] was -0.275. The z-score [13] was 2.58 (inactive), the z-score [14] was -0.478 (inactive) and the z-score [15] was -0.34 (inactive). For the same molecule, the z-score [16] was -2.27 (inactive), the z-score [17] was 0.814 and the z-score [18] was -0.809 (inactive). For the same molecule, the z-score [19] was 0.33 (inactive) and the z-score [20] was -0.235.
For `CC(=O)NCCCC[C@@H]1NC(=O)[C@@H]2C[C@H](C(=O)NCCCC[N+](C)(C)C)[C@H](c3cccc(OCCO)c3)N2C1=O`, the composite z-score [1] was 0.198, the z-score [2] was -0.283 (inactive) and the z-score [3] was -0.192 (inactive). For the same molecule, the z-score [4] was -0.532 (inactive), the z-score [5] was -0.441 (inactive) and the composite z-score [6] was -0.407. For the same molecule, the composite z-score [7] was -0.0471, the composite z-score (Torsin-1A (Homo sapiens) [8]) was 2.44 and the composite z-score (Torsin-1A (Homo sapiens) [9]) was 1.83. For the same molecule, the composite z-score [10] was 1.89, the z-score [11] was -0.832 (inactive) and the composite z-score [12] was 0.206. The z-score [13] was 1.63 (inactive), the z-score [14] was 0.372 (inactive) and the z-score [15] was -0.122 (inactive). The z-score [16] was 0.154 (inactive), the z-score [17] was -0.246 and the z-score [18] was 0.151 (inactive). The z-score [19] was -0.0151 (inactive) and the z-score [20] was 1.29.
With `C=CCNC(=O)[C@H]1[C@@H]2C(=O)O[C@@H](c3ccccc3)[C@@H](c3ccccc3)N2[C@@H](c2ccc(OCCO)cc2)[C@]12C(=O)N(C(=O)OCCOC)c1ccc(C#CC3=CCCCC3)cc12` the composite z-score [1] was -0.0184, the z-score [2] was -4.77 (inactive) and the z-score [3] was 1.09 (inactive). For the same molecule, the z-score [4] was -0.0647 (inactive), the z-score [5] was -0.638 (inactive) and the composite z-score [6] was 0.716. The composite z-score [7] was 0.18, the composite z-score (Torsin-1A (Homo sapiens) [8]) was 0.689 and the composite z-score (Torsin-1A (Homo sapiens) [9]) was 0.868. The composite z-score [10] was 1.32, the z-score [11] was 1.1 (inactive) and the composite z-score [12] was 0.213. The z-score [13] was 2.13 (inactive), the z-score [14] was 1.76 (inactive) and the z-score [15] was 0.178 (inactive). The z-score [16] was 0.948 (inactive), the z-score [17] was 0.632 and the z-score [18] was 1.99 (inactive). For the same molecule, the z-score [19] was 0.421 (inactive) and the z-score [20] was 2.48.
In the case of `CN(C)CCCN1C(=O)[C@@]2(Cc3ccccc31)c1ccccc1C(=O)N(Cc1ccccc1)[C@H]2c1ccc(CO)cc1`, the composite z-score [1] was -0.173, the z-score [2] was -5.06 (inactive) and the z-score [3] was -1.74 (inactive). The z-score [4] was -0.491 (inactive), the z-score [5] was -0.665 (inactive) and the composite z-score [6] was -0.394. It also gave a composite z-score [7] of -0.128, a composite z-score (Torsin-1A (Homo sapiens) [8]) of -0.158 and a composite z-score (Torsin-1A (Homo sapiens) [9]) of -0.105. The composite z-score [10] was 0.463, the z-score [11] was 0.0234 (inactive) and the composite z-score [12] was -0.193. For the same molecule, the z-score [13] was -0.0561 (inactive), the z-score [14] was -0.952 (inactive) and the z-score [15] was 0.182 (inactive). For the same molecule, the z-score [16] was -1.33 (inactive), the z-score [17] was 2.05 and the z-score [18] was -2.34 (inactive). The z-score [19] was -2.82 (inactive) and the z-score [20] was -2.96.
With `COC(=O)[C@@]1(Cc2ccc(OC)cc2)[C@H]2c3cc(C(=O)N(C)C)n(Cc4cc(F)c(F)c(F)c4)c3C[C@H]2CN1C(=O)c1ccccc1` the composite z-score [1] was 0.397, the z-score [2] was -4.47 (inactive) and the z-score [3] was -0.00792 (inactive). For the same molecule, the z-score [4] was 1.34 (inactive), the z-score [5] was 1.12 (inactive) and the composite z-score [6] was 1.63. The composite z-score [7] was 0.528, the composite z-score (Torsin-1A (Homo sapiens) [8]) was -0.312 and the composite z-score (Torsin-1A (Homo sapiens) [9]) was 0.712. For the same molecule, the composite z-score [10] was -0.692, the z-score [11] was -1.69 (inactive) and the composite z-score [12] was 0.946. The z-score [13] was 3.64 (inactive), the z-score [14] was 0.0174 (inactive) and the z-score [15] was 1.3 (inactive). For the same molecule, the z-score [16] was -1.37 (inactive), the z-score [17] was 0.968 and the z-score [18] was -2.92 (inactive). The z-score [19] was -1.41 (inactive) and the z-score [20] was -2.54.
With `COc1cc(C(O)C2C=CC3C(=O)NC(=O)C3N2Nc2ccc(Cl)cc2Cl)cc(OC)c1OC` (stereo not given) the composite z-score [1] was 0.273, the z-score [2] was 0.127 (inactive) and the z-score [3] was -0.591 (inactive). For the same molecule, the z-score [4] was 0.622 (inactive), the z-score [5] was 0.472 (inactive) and the composite z-score [6] was 1.59. For the same molecule, the composite z-score [7] was 0.115, the composite z-score (Torsin-1A (Homo sapiens) [8]) was -0.69 and the composite z-score (Torsin-1A (Homo sapiens) [9]) was 0.81. For the same molecule, the composite z-score [10] was 0.245, the z-score [11] was -1.52 (inactive) and the composite z-score [12] was 0.505. For the same molecule, the z-score [13] was 1.94 (inactive), the z-score [14] was 1.49 (inactive) and the z-score [15] was 0.0681 (inactive). For the same molecule, the z-score [16] was 1.24 (inactive), the z-score [17] was -0.778 and the z-score [18] was -0.885 (inactive). For the same molecule, the z-score [19] was -5.56 (inactive) and the z-score [20] was -3.11.
